Reference: PubChem BioAssay AID430 (Sanford-Burnham Center for Chemical Genomics, 2006)
Screen size: about 63,000 compounds; about 1,100 (1.7%) were called active. The list comes from a sample in which actives are over-represented; it also holds similar structures and randomly drawn compounds. Potency and affinity values are given separately. A number with no mark means an inactive call. Cut-off read from the data, not from the text of the source: active = cytotoxicity above about 50%; inactive = the rest.

Experiment: HPDE-C7 pancreatic duct cell viability loss – fluorescence, HTS (AID 430);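 note: cells exposed to compound for 48 hours before viability readout; 0% = vehicle and 100% = reference cytotoxic drug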
Conditions: HPDE-C7 pancreatic duct cells viability, at 10 µM, stronger effect = higher value
With `COC(=O)C1=C(C)N(c2ccc(F)c(Cl)c2)C(=O)C1` the cytotoxicity was -5.3%.
`Cc1c(NC(=O)Nc2ccc(Cl)cc2)c(=O)n(-c2ccccc2)n1C` showed a cytotoxicity of -19.8%.
With `C=CCn1c(=O)c(C(=O)Nc2ccccc2O)c(O)c2ccccc21` the cytotoxicity was -18%.
`CCn1c(=O)n(CC(=O)Nc2cccc(OC)c2)c(=O)c2ccccc21` showed a cytotoxicity of -12.1%.
In the case of `C/C=C/c1ccc(OC)c(OC(C)=O)c1`, the cytotoxicity is reported as -5.1%.
In the case of `Nn1c(SCC(=O)NCc2ccccc2)nnc1C1CC1`, the cytotoxicity is reported as 6.6%.
Work on `Cc1nc2ccccc2c2oc(C(=O)N3CCc4ccccc43)cc12` yielded a cytotoxicity of 0.3%.
Work on `COc1ccc(NC(=O)CS(=O)CC(=O)Nc2cc(Cl)ccc2OC)cc1` (stereo unspecified) yielded a cytotoxicity of -12.2%.
`O=C(Nc1ccc(N2CCOCC2)cc1)c1cnsn1` showed a cytotoxicity of -19.9%.
With `COc1ccc(C2=CC(c3ccc(C)cc3)n3nnnc3N2)cc1` (stereo unspecified) the cytotoxicity was -1.9%.
`CCCn1c(SCC#N)nc2c(c1=O)C1(CCCC1)Cc1ccccc1-2` showed a cytotoxicity of 47.8%.
In the case of `CCC(c1nnnn1Cc1ccco1)N(Cc1cc2cc(OC)ccc2[nH]c1=O)C1CCCCC1` (stereo unspecified), the cytotoxicity is reported as 97.7% (active).
Work on `Cc1ccc(C(=O)CSc2nnc(-c3ccco3)n2Cc2ccccc2)cc1` yielded a cytotoxicity of -16.2%.
For `COc1ccc(C2CC(c3c(O)cc(C)oc3=O)=NCCS2)c(OC)c1` (stereo unspecified), the cytotoxicity was 71.1% (active).
In the case of `O=C(NC1CCCCC1)NC1(C(=O)NCCCN2CCOCC2)CCCCC1`, the cytotoxicity is reported as -1.8%.
With `Cc1ccc(-n2c3c(cc(C(=O)Nc4cccc(C)n4)c2=O)C(=O)CCC3)cc1` the cytotoxicity was -27.7%.
Work on `CCOC(=O)C1CCN(Cc2c(O)ccc3ccccc23)CC1` yielded a cytotoxicity of -5.8%.
In the case of `CCOc1cc2[nH]c(=O)n(CCCCC(=O)NC3CCCCCC3)c(=O)c2cc1OCC`, the cytotoxicity is reported as 2.3%.
For `NC1=NC(=O)CC(C(=O)NCc2ccccc2)S1` (stereo unspecified), the cytotoxicity was -6.8%.
Molecule `CCOC(=O)c1[nH]c(C)c(C(=O)Nc2ccc(F)cc2)c1C` has a cytotoxicity of -4.5%.
For `COc1ccc(N2CCN(C(=O)CCN3C(=O)c4ccccc4S3(=O)=O)CC2)cc1`, the cytotoxicity was -0.5%.
For `CN(Cc1cccs1)C(=O)COc1ccc(-c2nnco2)cc1`, the cytotoxicity was -5.5%.
With `N#CCCCSc1nnc(-c2ccc(Cl)cc2)n1-c1ccccc1` the cytotoxicity was -20.2%.
With `CC(=O)c1cccc(NC(=O)c2ccc(NS(C)(=O)=O)cc2)c1` the cytotoxicity was 17.5%.
For `CNC(=O)NC(=O)CSc1cccc(C(F)(F)F)c1`, the cytotoxicity was -6.3%.
With `Cc1cnc(C(=O)Nc2ccc(N3CCN(C(=O)OC(C)(C)C)CC3)cc2)cn1` the cytotoxicity was 50.5% (active).
In the case of `O=c1cc(-c2ccccc2)[nH]c2ccccc12`, the cytotoxicity is reported as 60.9% (active).
In the case of `CCn1c(NC2CCCCC2)nc2ccccc21`, the cytotoxicity is reported as 7.5%.
In the case of `CCCCNC(=O)Nc1cc(C(F)(F)F)c[nH]c1=O`, the cytotoxicity is reported as 4.6%.
`COc1ccc(C(=O)CSc2nnc(-c3ccc(C)cc3)o2)cc1` showed a cytotoxicity of -8.2%.
`COC(=O)CSc1ncnc2c1sc1nc(-c3ccco3)c3c(c12)CC(C)(C)OC3` showed a cytotoxicity of 15%.
In the case of `COc1ccc(-n2c(Cc3cccn3C)nnc2SCC(=O)NCc2ccco2)cc1`, the cytotoxicity is reported as -5%.
`CCN1CCN(CCCNC(=O)c2cc3sccc3n2CC)CC1` gave a cytotoxicity of 3.8%.
`Cc1noc(C)c1COC(=O)c1ccc2c(c1)OCO2` gave a cytotoxicity of -8.9%.
With `CC(=O)c1c(C)nc(-c2ccc3c(c2)OCO3)n1O` the cytotoxicity was -6.2%.
For `O=C(Nc1ccc(N2CCOCC2)cc1)Nc1ccc2nc(-c3ccco3)c(-c3ccco3)nc2c1`, the cytotoxicity was 76.2% (active).
Work on `COc1ccc(-c2nc(C(N)=O)c3[nH]c(=O)n(-c4ccccc4OC)c3n2)c(OC)c1` yielded a cytotoxicity of -6.2%.
For `O=C(Nc1ccc2nc(-c3ccco3)c(-c3ccco3)nc2c1)N1CCCCCC1`, the cytotoxicity was 29.1%.
For `CC1=C(C(=O)Nc2ccccc2)C(c2ccco2)C(C#N)=C(SCc2ccccc2)N1` (stereo unspecified), the cytotoxicity was 63.1% (active).
For `CCn1c(-c2c[nH]c3ccccc23)n[nH]c1=S`, the cytotoxicity was 6.5%.
`CCCn1c(CN(Cc2ccccc2)Cc2ccccc2)nc2c1c(=O)n(C)c(=O)n2C` showed a cytotoxicity of -14.9%.
For `Cc1cccn2c(=O)c3cc(C(=O)N4CCc5ccccc54)n(C)c3nc12`, the cytotoxicity was 10.4%.
In the case of `COc1cc2c(C#N)c(N3CCN(c4ccccc4OC)CC3)nc(N)c2c(N)n1`, the cytotoxicity is reported as 54.8% (active).
`CCOC(=O)C1CCN(C(=O)CSc2n[nH]c(=O)[nH]c2=O)CC1` gave a cytotoxicity of 9.8%.
In the case of `Cc1ccc(NC(=O)CSc2nnc(CNC(=O)c3c(F)cccc3Cl)o2)cc1`, the cytotoxicity is reported as -9.7%.
`CCC(=O)Nc1nonc1-c1nc2ccccc2n1Cc1ccccc1` showed a cytotoxicity of 6.6%.
`Cc1csc(NC(=O)c2c(O)c3cccc4c3n(c2=O)CCC4)n1` gave a cytotoxicity of -11.1%.
With `COc1ccc(-c2[nH]ncc2Oc2ccccc2OC)c(O)c1` the cytotoxicity was 6.8%.
`COc1nc(-c2ccccc2)cc(C(F)(F)F)n1` showed a cytotoxicity of -11.8%.
For `Cc1cccc(OCCn2c(=O)n(C)c3ccccc32)c1`, the cytotoxicity was -3.7%.
`CCCSc1nc(C)c(CC(=O)OCC)c(=O)[nH]1` showed a cytotoxicity of 4%.
